Assay in all cases: NCI-60 one-dose screen, 48 h (100 = growth as untreated, 0 = no growth, -100 = all killed)
What all share (details): 10 µM unless noted

Assay [1] has as its system NCI-H23 lung.
Assay [2] deals with NCI-H226 lung.
In assay [3] the test system is NCI-H322M lung.
In assay [4] the test system is HOP-62 NSCLC.
Assay [5] has as its system NCI-H460 lung.
In assay [6] the test system is HOP-92 NSCLC.
Assay [7] concerns NCI-H522 lung.
The test system of assay [8] is A549/ATCC NSCLC.
The subject of assay [9] is 786-0 renal.
The test system of assay [10] is COLO 205 colon.
Assay [11] has as its system DU-145 prostate.
The test system of assay [12] is K-562 leukemia.
Assay [13] concerns MALME-3M melanoma.
Assay [14] deals with MDA-MB-231 breast.
Assay [15] deals with RXF 393 renal.
In assay [16] the test system is SF-268 CNS.
The test system of assay [17] is SF-295 CNS.
For assay [18], the system named is UACC-257 melanoma.
In assay [19] the test system is M14 melanoma.

This is part of a sample that, as a whole, favours compounds with a hit. Of some 83,000 tested, about 20% had one in any assay.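 Interpretation: 100, growth as untreated; towards 0, rising growth inhibition; 0, no net growth; 0 to -100, cell death. Compounds scoring below 10 were considered active.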 Unmarked numbers belong to inactive results. The source made the active and inactive calls.

Regarding `CNc1nc(C)c(-c2nc(Nc3cccc(S(N)(=O)=O)c3)ncc2F)s1`, the growth in assay [1] is -18.8% (active); in assay [2], 7.23% (active); in [3], 3.99% (active); in assay [4], 3.17% (active); in assay [5] it was 4.4% (active); in assay [6] it was 38.2%. Moreover, the growth in assay [7] is -11.7% (active); in assay [8], 3.85% (active); in [9], 2.98% (active); in assay [10], -66.1% (active); in assay [11], 10.9%; in [12], 4.89% (active). Further, the growth was -31.4% (active) in assay [13]; 3.09% (active) in [14]; -50% (active) in [15]; -12.7% (active) in [16]; 6.78% (active) in assay [17]; -16.4% (active) in assay [18]. In addition, in [19], the growth was -3.19% (active).
For the compound `CCOC(=O)c1c2c(n3ccc(NC(=O)CCN4CCCCC4)cc13)C(=O)c1ncccc1C2=O`, the growth in assay [1] was -55.2% (active); in [2], 73.8%; in assay [3] it was -77.4% (active); in [4], -74.5% (active); in [5], -35.9% (active); in [6], 78.5%. Moreover, the growth in assay [7] was 5.07% (active); in assay [8] it was -70.1% (active); in assay [9], 19.4%; in assay [10], -71.8% (active); in assay [11], -93.9% (active); in assay [12], -48.2% (active). In addition, the growth was -71.7% (active) in assay [13]; -72.9% (active) in [14]; 41.4% in assay [15]; 36.6% in [16]; 35.3% in assay [17]; 21.2% in [18]. Further, in assay [19], the growth was -77.9% (active).
Turning to `CC1=C(NCCN2CCCC2)C(=O)c2c(OCc3cccc(Cl)c3)cccc2C1=O`, the growth is 81.4% in assay [1]; 94.1% in [2]; 75.8% in assay [3]; 78.4% in [4]; 83.1% in [5]; 60.6% in assay [6]. Also, the growth in [7] was 82.9%; in assay [8], 77.2%; in assay [9] it was 63.3%; in assay [10], 69.7%; in assay [11], 89.9%; in assay [12], 30.8%. Besides, the growth in assay [13] was 53%; in assay [14] it was 62.8%; in assay [15], 73.8%; in [16], 72.8%; in [17], 56.9%; in assay [18], -42.4% (active). The growth in assay [19] is -72.6% (active).
Turning to `COc1cc(-c2c3c(nc4c2c(C)nn4-c2ccccc2)-c2ccccc2C(=O)C3=O)cc(OC)c1OC`, the growth was 76.6% in [1]; 99.7% in assay [2]; 104% in assay [3]; 107% in assay [4]; 77.4% in assay [5]; 83.7% in assay [6]. The growth in assay [7] is 84.4%; in assay [8], 80.6%; in assay [9], 97.8%; in assay [10] it was 69.7%; in assay [11], 92.2%; in [12], 76.9%. Further, the growth in [13] was 72.4%; in assay [14] it was 70.9%; in [15], 83.3%; in [16], 78.9%; in assay [17], 107%; in assay [18], 64.1%. Besides, the growth in assay [19] was 90%.
For the compound `CS(CCCCN=C=S)=NC(=O)c1c(F)c(F)c(F)c(F)c1F` (configuration not stated), the growth in assay [1] is 80.6%; in assay [2] it was 99.6%; in [3] it was 85.6%; in assay [4], 109%; in [5] it was 65.5%; in assay [6], 80.8%. Further, the growth in [7] is 20.6%; in assay [8], 79.6%; in [9], 94.3%; in [10] it was 61.4%; in assay [11], 41.4%; in assay [12] it was 22.5%. Further, the growth in assay [13] is 44.8%; in assay [14] it was 67.9%; in assay [15] it was 41.9%; in assay [16], 86.8%; in assay [17] it was 102%; in [18] it was 61.5%. The growth in [19] is 62.8%.
Turning to `CN(C)CCCC(=O)Nc1ccc(Cn2nnc3c2C(=O)c2nnn(Cc4ccc(NC(=O)CCCN(C)C)cc4)c2C3=O)cc1`, the growth in assay [1] is 2.08% (active); in assay [2], 102%; in assay [3], 38.5%; in assay [4] it was 83.2%; in assay [5] it was 31%; in assay [6], 116%. For the same compound, the growth is 71.8% in [7]; 91.9% in assay [8]; 96.9% in assay [9]; -9.75% (active) in [10]; 86% in assay [11]; 70.1% in assay [12]. Further, the growth is -33.4% (active) in assay [13]; 3.74% (active) in assay [14]; 90.8% in assay [15]; 80.6% in assay [16]; 77.8% in assay [17]; 47.9% in assay [18]. Also, in assay [19], the growth is 85.8%.
In the case of `COc1ccc(C(=O)c2sc3nc(-c4ccccc4OC)ccc3c2N)cc1OC`, the growth was 63.2% in [1]; 63% in assay [2]; 87.2% in assay [3]; 95.3% in assay [4]; 51.7% in assay [5]; 56.4% in assay [6]. The growth in assay [7] was 50.3%; in [8], 64.6%; in assay [9] it was 64.1%; in [10], 102%; in assay [11] it was 70.1%; in [12], 25.1%. Further, the growth was 90.6% in [13]; 64% in assay [14]; 55.8% in assay [15]; 64.7% in assay [16]; 47.9% in [17]; 86.6% in [18]. The growth in assay [19] was 50%.
On to `O=C1c2cc3c(cc2-c2c1c1cc(Cl)c(Cl)cc1c(=O)n2CCCn1ccnc1)OCO3`, for which the growth was -19.4% (active) in [1]; -3.81% (active) in [2]; 22.9% in assay [3]; -19.5% (active) in [4]; 6.51% (active) in assay [5]; 29.5% in [6]. Also, the growth was 1.51% (active) in assay [7]; 3.18% (active) in assay [8]; -3.17% (active) in assay [9]; 6.24% (active) in assay [10]; 8.73% (active) in [11]; 16.3% in assay [12]. For the same compound, the growth in assay [13] is 23.2%; in [14], 41.4%; in assay [15] it was 3.03% (active); in assay [16] it was 17.7%; in assay [17], -17.4% (active); in assay [18], -17.1% (active). Further, in assay [19], the growth is -11.1% (active).

(Values after PubChem BioAssay (NCI).)
